Inconclusive results are not listed. Where a call stands in place of a potency, no number is given. A number with no mark means an inactive call. Active and inactive are the calls of the source. The call rests on the fitted dose curve; in most records, active means well fitted curve in the direction sought with a large enough effect; inconclusive means small, poorly fitted or top-dose-only effect, or another doubt; inactive means no such curve, though single readings can be large; an effect the other way counts as inactive or inconclusive.
Assays:
[1] = Quantitative highthroughput screen to assess conditional lethalithy of NOMO1 cells grown in RPMI1640 with untreated serum (RPMI+s) (AID 1963876); further: nearly all actives have a fitted effect of over 35% in size; further: potency means the concentration at half of the fitted maximal effect
Procedure, shortened: (§1)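 Each medium arm—HPLM with 10% dialyzed FBS, or RPMI1640 with 5 mM glucose and 10% untreated or dialyzed FBS—was screened against an 11-point, 3-fold compound titration for 48 h at 37 °C, with CellTiter-Glo luminescence as endpoint.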

[2] = Quantitative highthroughput screen to assess conditional lethalithy of NOMO1 cells grown in RPMI1640 with dialyzed fetal bovine serum (RPMI+ds) (AID 1963877); further: nearly all actives have a fitted effect of over 30% in size; further: potency means the concentration at half of the fitted maximal effect; on viability: series mostly up to about 46 µM
Procedure, shortened: as §1

[3] = Quantitative highthroughput screen to assess conditional lethalithy of NOMO1 cells grown in Human Plasma-Like Medium with dialyzed fetal bovine serum (HPLM+ds) (AID 1963878); further: nearly all actives have a fitted effect of over 35% in size; further: potency means the concentration at half of the fitted maximal effect
Procedure, shortened: as §1

[4] = Quantitative highthroughput screen to assess conditional lethalithy of P12 Ichikawa cells grown in Human Plasma-Like Medium with dialyzed fetal bovine serum (HPLM+ds) (AID 1963879); conditions: Potency: viability; further: nearly all actives have a fitted effect of over 35% in size; further: potency means the concentration at half of the fitted maximal effect; on viability: series mostly up to about 46 µM
Procedure, shortened: as §1

[5] = Quantitative highthroughput screen to assess conditional lethalithy of P12 Ichikawa cells grown in RPMI1640 with dialyzed fetal bovine serum (RPMI+ds) (AID 1963880); conditions: Potency: P12-Ichikawa viability; further: nearly all actives have a fitted effect of over 35% in size; further: potency means the concentration at half of the fitted maximal effect
Procedure, shortened: as §1

[6] = Quantitative highthroughput screen to assess conditional lethalithy of P12 Ichikawa cells grown in RPMI1640 with untreated serum (RPMI+s) (AID 1963881); conditions: Potency: viability; further: nearly all actives have a fitted effect of over 35% in size; further: potency means the concentration at half of the fitted maximal effect; on viability: series mostly up to about 46 µM
Procedure, shortened: as §1

[7] = Quantitative highthroughput screen to assess conditional lethalithy of SEM cells grown in Human Plasma-Like Medium with dialyzed fetal bovine serum (HPLM+ds) (AID 1963882); further: nearly all actives have a fitted effect of over 35% in size; further: potency means the concentration at half of the fitted maximal effect; on viability: series mostly up to about 46 µM
Procedure, shortened: as §1

[8] = Quantitative highthroughput screen to assess conditional lethalithy of SEM cells grown in RPMI1640 with unreated serum (RPMI+s) (AID 1963883); further: nearly all actives have a fitted effect of over 35% in size; further: potency means the concentration at half of the fitted maximal effect
Procedure, shortened: as §1

[9] = Quantitative highthroughput screen to assess conditional lethalithy of SEM cells grown in RPMI1640 with dialyzed fetal bovine serum (RPMI+ds) (AID 1963884); further: nearly all actives have a fitted effect of over 35% in size; further: potency means the concentration at half of the fitted maximal effect; on viability: series mostly up to about 46 µM
Procedure, shortened: as §1

[10] = Cellular viability qHTS for adrenocortical cancer (ACC) cell line SW-13 (AID 1963989); conditions: SW-13 ACC cells viability, CellTiter-Glo, 48 h; activity (max response): stronger effect = lower value;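 further: cells grown in serum-free medium with ITS supplement; nearly all actives have a fitted effect of over 65% in size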
Procedure, shortened: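 SW-13 cells in ITS-supplemented serum-free DMEM were plated overnight, then exposed for 48 h at 37C to compound titrations (up to 46 uM final). Viability was read by CellTiter-Glo luminescence; four-parameter logistic fits gave IC50 and efficacy.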

[11] = Cellular viability qHTS for adrenocortical cancer (ACC) cell line NCI-H295R (AID 1963990); further: nearly all actives have a fitted effect of over 60% in size
Procedure, shortened: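 Luminescent ATP read-out (CellTiter-Glo, 20 min RT) after 48 h drug exposure of NCI-H295R cells; a titration up to 46 uM final. Data normalized to doxorubicin (100% inhibition) and DMSO (0%); 4-parameter fit gives IC50, max response.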

| SMILES | Potency [1] | Potency [2] | Potency [3] | Potency [4] | Potency [5] | Potency [6] | Potency [7] | Potency [8] | Potency [9] | activity (max response) [10] [%] | Potency [11] |
| --- | --- | --- | --- | --- | --- | --- | --- | --- | --- | --- | --- |
| CC1=C(C(=O)O)N2C(=O)[C@@H](NC(=O)C(N)c3ccccc3)[C@H]2SC1 (some centres not stated) | inactive | inactive | inactive | inactive | inactive | inactive | inactive | inactive | inactive |  |  |
| CC(C)(C)c1cc(C(=O)O)c(NC(=O)Nc2ccc3[nH]ncc3c2)s1 | inactive | inactive | inactive | inactive | inactive | inactive | inactive | inactive | inactive | -7.47 | inactive |
| O=C(C=Cc1ccc(CN(CCO)CCc2c[nH]c3ccccc23)cc1)NO | 0.59 µM (active) | 0.743 µM (active) | 0.59 µM (active) | 0.418 µM (active) | 0.418 µM (active) | 0.332 µM (active) | 0.264 µM (active) | 0.264 µM (active) | 0.296 µM (active) |  |  |
| CC#CCn1c(N2CCC[C@@H](N)C2)nc2c1c(=O)n(Cc1nc(C)c3ccccc3n1)c(=O)n2C | inactive | inactive | inactive | inactive | inactive | inactive | inactive | inactive | inactive | 0.332 | inactive |
| CC1(C)CC(O)CC(C)(C)N1[O] | inactive | inactive | inactive | inactive | inactive | inactive | inactive | inactive | inactive |  |  |
| COc1cc(C=CC(=O)CC(=O)C=Cc2ccc(O)c(OC)c2)ccc1O | 38.2 µM (active) | 42.9 µM (active) | 24.1 µM (active) | 21.5 µM (active) | 34 µM (active) | 34 µM (active) | 19.1 µM (active) | 17.1 µM (active) | 21.5 µM (active) |  |  |
| CCC(CC)[C@H](NC(C)=O)[C@@H]1[C@H](O)[C@@H](C(=O)O)C[C@@H]1N=C(N)N | inactive | inactive | inactive | inactive | inactive | inactive | inactive | inactive | inactive |  |  |
